Reference: the supplement of paper PMC6089552
Screen size: about 3,200 compounds; about 300 (9.4%) showed activity. Only a selection was taken, and actives are over-represented in it overall.

System: A673/TR/shEF
Test: cell viability (LOESS-normalised, relative to median of negative controls) (log2 ratio); higher = more viable cells (less compound effect), active = hit call of the paper (over 3 MAD below the median)
Details: treatment time: 72 h
In short: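 A673/TR/shEF Ewing sarcoma cells were plated at 1,500 per well in 384-well plates and cultured with or without doxycycline, added 24 h before compounds, to induce EWS-FLI1 shRNA knockdown. Library compounds at two or more concentrations, alongside DMSO controls, were applied for three days. Cell viability was measured by CellTiter-Glo luminescence on an Envision reader. Readings were LOESS-corrected per plate, divided by the median of negative controls and log2-transformed, and hits were wells lying at least three median absolute deviations from the median of all screened wells.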

[1] = 0.25 µM, library screen: screen2, EWS-FLI1 expression: high (no doxycycline)
[2] = 0.25 µM, library screen: screen2, EWS-FLI1 expression: low (doxycycline-induced shRNA knockdown)
[3] = 2.5 µM, library screen: screen2, EWS-FLI1 expression: high (no doxycycline)
[4] = 2.5 µM, library screen: screen2, EWS-FLI1 expression: low (doxycycline-induced shRNA knockdown)
[5] = 0.25 µM, library screen: screen1, EWS-FLI1 expression: high (no doxycycline)
[6] = 0.25 µM, library screen: screen1, EWS-FLI1 expression: low (doxycycline-induced shRNA knockdown)
[7] = 2.5 µM, library screen: screen1, EWS-FLI1 expression: high (no doxycycline)
[8] = 2.5 µM, library screen: screen1, EWS-FLI1 expression: low (doxycycline-induced shRNA knockdown)

Measured: cell viability (log2)

CC(O)C(C)OC(=O)[C@@H]1C[C@@H]2c3cccc4c3c(cn4C(C)C)C[C@H]2N(C)C1 (some centres undefined)
inactive: [1] 0.174 | [2] 0.171 | [3] 0.12 | [4] 0.112

NCCc1cccc(O)c1
inactive: [5] 0.0584 | [6] 0.0834 | [7] 0.0622 | [8] 0.0348

CN1CC[C@@]2(C)c3cc(O)ccc3N(C)C12 (some centres undefined)
inactive: [1] 0.117 | [2] 0.0622 | [3] 0.072 | [4] 0.0674

CNNC
inactive: 0.025 µM, library screen: screen2, EWS-FLI1 expression: high (no doxycycline) 0.186 | 0.025 µM, library screen: screen2, EWS-FLI1 expression: low (doxycycline-induced shRNA knockdown) 0.0401 | [5] 0.136 | [6] 0.152 | [1] 0.206 | [2] 0.035 | [7] 0.115 | [8] 0.131 | [3] 0.112 | [4] 0.0817 | 25 µM, library screen: screen2, EWS-FLI1 expression: high (no doxycycline) 0.239 | 25 µM, library screen: screen2, EWS-FLI1 expression: low (doxycycline-induced shRNA knockdown) 0.143

Nc1ncnc2c1ncn2[C@@H]1O[C@H](COP(=O)(O)CP(=O)(O)OP(=O)([O-])[O-])[C@H](O)C1O.[Li+].[Li+] (some centres undefined)
inactive: [1] 0.132 | [2] 0.0925 | [3] 0.106 | [4] 0.143

N[C@@H](Cn1ccc(=O)[nH]c1=O)C(=O)O
inactive: [1] 0.256 | [2] -0.00427 | [3] 0.176 | [4] 0.041

CNC(=O)O/N=C/C(C)(C)SC
inactive: [5] 0.0387 | [6] 0.0491 | [7] 0.106 | [8] 0.0724

C[C@@H]1OC(=O)[C@H]2C[C@H]3CCCC[C@@H]3[C@@H](/C=C/[C@@H]3CCC[C@@H](C)N3C)[C@@H]12
inactive: [1] 0.0803 | [2] 0.0731 | [3] 0.143 | [4] 0.0419

c1cncc(C2CCCCN2)c1 (centres undefined)
inactive: [5] 0.0408 | [6] -0.0074 | [7] 0.145 | [8] 0.0957

CC(C)=CCCC1(C)C=Cc2c(O)c3c(c(CC=C(C)C)c2O1)OC12C(=CC4CC1C(C)(C)OC2(CC=C(C)C(=O)O)C4O)C3=O (centres undefined)
inactive: [5] 0.1 | [6] 0.0956
active: [7] -0.137
0.307: [8]

CC(C)=CCC[C@]1(C)C=Cc2c(O)c3c(c(CC=C(C)C)c2O1)O[C@]12C(=C[C@@H]4C[C@H]1C(C)(C)O[C@@]2(C/C=C(/C)C(=O)O)C4=O)C3=O
active: [7] -1.16
inactive: [5] -0.0514 | [6] 0.129 | [8] -0.0142

CC(=O)Oc1c2c(c(CC=C(C)C)c3c1C(=O)C1=C[C@@H]4CC5C(C)(C)OC(C/C=C(\C)C(=O)O)(C4=O)[C@@]15O3)OC(C)(CCC=C(C)C)C=C2 (some centres undefined)
inactive: [5] 0.0664 | [6] 0.0597 | [7] -0.0173 | [8] 0.269

COC(=O)/C(C)=C\CC12OC(C)(C)C3CC(C=C4C(=O)c5c(OC)c6c(c(CC=C(C)C)c5OC431)OC(C)(CCC=C(C)C)C=C6)C2=O (centres undefined)
active: [7] -4.2 | [8] -3.74
inactive: [5] 0.0497 | [6] 0.135

CC(C)=CCCC1(C)C=Cc2c(O)c3c(c(CC=C(C)C)c2O1)OC12C(CC4CC1C(C)(C)OC2(C/C=C(/C)C(=O)O)C4O)C3=O (centres undefined)
inactive: [5] 0.0661 | [6] 0.00238 | [7] 0.127 | [8] 0.0888

COc1cccc(CN2CCN(Cc3ccccc3OC)CC2)c1
inactive: [5] 0.108 | [6] 0.0202 | [7] 0.149 | [8] -0.0141

COc1cc2c(cc1-c1cc3cc4ccoc4cc3oc1=O)OCO2
inactive: [5] 0.0215 | [6] -0.011 | [7] 0.0285 | [8] 0.107

CN1[C@H]2CC(OC(=O)C(CO)c3ccccc3)C[C@H]1[C@H]1O[C@H]12 (some centres undefined)
inactive: 0.103 µM, library screen: screen3, EWS-FLI1 expression: high (no doxycycline) 0.0178 | 0.103 µM, library screen: screen3, EWS-FLI1 expression: low (doxycycline-induced shRNA knockdown) 0.0286 | [5] 0.0614 | [6] 0.0379 | [1] 0.0402 | [2] 0.0538 | 0.308 µM, library screen: screen3, EWS-FLI1 expression: high (no doxycycline) 0.0468 | 0.308 µM, library screen: screen3, EWS-FLI1 expression: low (doxycycline-induced shRNA knockdown) 0.0486 | 0.926 µM, library screen: screen3, EWS-FLI1 expression: high (no doxycycline) 0.057 | 0.926 µM, library screen: screen3, EWS-FLI1 expression: low (doxycycline-induced shRNA knockdown) 0.0457 | [7] 0.101 | [8] 0.113 | [3] 0.0967 | [4] 0.105 | 2.8 µM, library screen: screen3, EWS-FLI1 expression: high (no doxycycline) 0.00477 | 2.8 µM, library screen: screen3, EWS-FLI1 expression: low (doxycycline-induced shRNA knockdown) 0.0597 | 8.3 µM, library screen: screen3, EWS-FLI1 expression: high (no doxycycline) 0.0173 | 8.3 µM, library screen: screen3, EWS-FLI1 expression: low (doxycycline-induced shRNA knockdown) 0.0298 | 25 µM, library screen: screen3, EWS-FLI1 expression: high (no doxycycline) -0.0119 | 25 µM, library screen: screen3, EWS-FLI1 expression: low (doxycycline-induced shRNA knockdown) 0.114

CCNc1nc(Cl)nc(NCC)n1
inactive: [5] 0.0934 | [6] -0.0122 | [7] 0.0949 | [8] 0.0079

c1ccc2c(c1)sc1ccccc12
inactive: [5] 0.0739 | [6] 0.0613 | [7] 0.158 | [8] 0.198

CCOP(=S)(OCC)SCSP(=S)(OCC)OCC
inactive: [5] 0.0176 | [6] 0.0157 | [7] 0.0447 | [8] 0.0694
